Inconclusive results are not listed. Active and inactive are the calls of the source. The call rests on the fitted dose curve.
Target: Atrial natriuretic peptide receptor 1 (Homo sapiens) (UniProt P16066)
Assay: Natriuretic polypeptide receptor (hNpr1) antagonism - Pilot CMLD screen (AID 1347052)
Conditions: HEK293 hNpr1 GloSensor cGMP luminescence, ANP-stimulated; series mostly up to 9.22 µM
Procedure: In order to identify small molecular compounds that inhibit the hNpr1 receptor we developed a high-throughput assay to measure inhibition of the guanylate cyclase activity of the receptor. cGMP production was measured using a circular permutated Firefly luciferase (FLuc) enzyme functionally linked to the cGMP binding domain of human phosphodiesterase 5 (GloSensor technology pGS-40F, (Fan, F. et al. 2008). The cGMP-sensor was expressed in human embryonic kidney 293 (HEK-293) cells and FLuc activity was measured after stimulation with hNrp agonist peptide. hNrp agonists activates the receptor's associated guanylyl cyclase (GC) domain producing cGMP which then binds to the GloSensor resulting in FLuc activation, the enzymatic activity of which can be measured as bioluminescence with addition of luciferin substrate.
This assay was initially piloted by testing with a small library of specialty compounds.
PROTOCOL TABLES (as described by Inglese J, Shamu CE and Guy RK. 2007)
SEQUENCE No. (e.g., 1, 2, 3, etc.); […] (e.g., Cells, Incubation, Reagent, etc.); VALUE and DESCRIPTION.
1. Cells. Seed 1500 HEK293 cGMP-sensor cells expressing hNpr1 per well in 4uL into Greiner 1536-well white/solid bottom high base, tissue culture-treated plates.
2. Incubation. Incubate plated cells at 37C in 5% CO2, 95% RH overnight.
3. Reagent. Add 1uL per well GloSensor reagent from Promega (2% final concentration) or CO2 independent media vehicle control to respective columns of Greiner 1536-well plates.
4. Incubation. Incubate plated cells at room temperature for 2 h, protect from light.
5. Compounds. Library compounds and A-71915 control added at 23 nL per well, transferred by Pin Tool.
6. Incubation. Incubate plated cells for 30 min. at room temperature, protect from light.
7. Detector. GloSensor baseline pre-read luminescence measured using CCD-based camera (Viewlux).
8. Compound. Add 1uL of hNppA peptide to 0.1 nM final concentration to stimulate hNpr1 or CO2 independent media as vehicle control.
9. Incubation. Incubate treated cells at room temperature for 20 min., protect from light.
10. Detector. GloSensor post-hNppA luminescence measured using CCD-based camera (Viewlux).
NOTES (numbers refer to Sequence numbers above)
1. HEK293 cells expressing hNpr1 and GIP/pGS-40F grown to 85-95% confluence (48-72 h) in T175 culture flasks (CO2 independent media supplemented with 10% FBS, 1% Pen/Strep antibiotics and 1 ug/mL puromycin). Trypsinize and harvest cells from T175 culture flasks and filter through 40 um cell strainer. Cells counted with Invitrogen Countess (30,000,000 - 50,000,000 cells/flask). Cells diluted to a final concentration of 375 cells/uL in CO2 independent media and a Millipore multidrop used to dispense 1500 cells per well (4uL/well) into 13 1536-well Greiner White/Solid bottom, high base tissue-culture treated (TC) plates and one Aurora 1536-well Black/Clear bottom, low base, TC plate (for visual inspection of cell health throughout the duration of the assay).
2. Cells incubated overnight at ambient temperature, 24 h. at 37C in 95% RH incubator protected from light, covered with metal lid with gas-exchange holes.
3. Prepare GloSensor Reagent (Promega): Reconstitute GloSensor luciferase substrate by adding 8.2mL Hepes buffer to 250mg substrate, mix well, protect from light and stored at -80C. Prepare a fresh 12% GloSensor solution in CO2 independent supplemented plating media (see above). Mix well and store at ambient temperature, protected from light. 1uL 12% GloSensor Luciferase Reagent added (2% final concentration) to respective columns of 13 x 1536-well Greiner plate with BioRaptr, 1uL CO2 independent plating media added to respective columns as vehicle control with BioRaptr.
4. Cells incubated for 2 h. at ambient temperature, protected from light with metal lid with gas-exchange holes.
5. A-71915 stock solution prepared (10 mM in DMSO). […]

Atrial natriuretic peptide receptor 1 (Homo sapiens), sequence (P16066 whole entry, looked up): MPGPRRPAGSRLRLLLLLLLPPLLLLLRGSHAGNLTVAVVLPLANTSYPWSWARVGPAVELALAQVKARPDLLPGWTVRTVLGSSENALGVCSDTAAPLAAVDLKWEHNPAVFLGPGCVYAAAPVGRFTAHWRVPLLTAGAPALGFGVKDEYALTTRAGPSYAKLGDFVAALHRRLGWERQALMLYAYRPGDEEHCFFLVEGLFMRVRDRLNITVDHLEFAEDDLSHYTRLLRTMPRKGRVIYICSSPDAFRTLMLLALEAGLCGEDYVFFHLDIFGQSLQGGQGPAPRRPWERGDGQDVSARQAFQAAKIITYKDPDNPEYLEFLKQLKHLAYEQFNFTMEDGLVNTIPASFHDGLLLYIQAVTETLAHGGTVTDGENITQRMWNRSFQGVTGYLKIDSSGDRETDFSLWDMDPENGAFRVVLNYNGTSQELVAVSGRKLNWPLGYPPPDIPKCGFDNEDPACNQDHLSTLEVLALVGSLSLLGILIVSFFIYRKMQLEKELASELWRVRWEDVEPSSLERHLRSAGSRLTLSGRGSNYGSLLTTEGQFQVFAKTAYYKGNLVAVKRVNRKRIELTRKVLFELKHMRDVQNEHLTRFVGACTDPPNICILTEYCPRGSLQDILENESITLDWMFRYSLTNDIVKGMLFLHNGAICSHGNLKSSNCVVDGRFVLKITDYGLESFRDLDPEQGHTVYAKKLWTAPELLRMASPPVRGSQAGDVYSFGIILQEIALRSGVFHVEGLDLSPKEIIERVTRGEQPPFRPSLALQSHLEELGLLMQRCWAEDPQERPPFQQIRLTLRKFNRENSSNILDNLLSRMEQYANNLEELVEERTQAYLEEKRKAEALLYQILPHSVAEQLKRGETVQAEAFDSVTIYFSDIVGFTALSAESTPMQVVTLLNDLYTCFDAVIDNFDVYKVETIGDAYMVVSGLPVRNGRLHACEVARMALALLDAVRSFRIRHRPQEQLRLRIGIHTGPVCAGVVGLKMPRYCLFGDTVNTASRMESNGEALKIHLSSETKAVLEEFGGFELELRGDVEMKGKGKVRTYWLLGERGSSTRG

Potency, inactive:
O=C1[C@@H]2[C@H]3[C@H](O)[C@H](O)CC(=NOC[C@@H](O)COCc4ccco4)[C@@H]3CC[C@H]2C(=O)N1Cc1ccccc1
C=CC[C@@H]1C=CC(ON=CC[C@@H]2C=C[C@@H](OC(C)=O)[C@@H](COC(C)=O)O2)[C@H](CO)O1 (stereo not given in full)
N#Cc1ccc2c(c1)C[C@]1(c3ccsc3)Oc3c(c(=O)oc4ccc(F)cc34)[C@@H]2O1
OC[C@H]1O[C@H](C#Cc2ccccc2)C=C[C@@H]1O
CCN1C(=S)NC(c2cccc(C(F)(F)F)c2)C(C(=O)OC)=C1C (stereo not given)
COc1ccc(-c2nc3c(c4c2C[C@H](c2ccccc2)OC4)CN(S(=O)(=O)c2ccc(Cl)c4nonc24)CC3)c(C)c1
COc1ccc(OC[C@H]2CN3[C@H](c4ccc(Br)cc4)[C@H](C)CC[C@H]3C(=O)O2)cc1
C=C(CO[C@@H]1C=C[C@@H](c2ccccc2)O[C@@H]1CO)c1ccccc1
CC(C)(C)c1ccc(O[C@@H]2[C@H](O)CO[C@H]2C=CC#Cc2ccccc2)cc1
CCOC(=O)C(C)=NNC(C)=O
COC(=O)[C@H](C=C[C@H](C)Cc1cc(Br)cc(OCc2ccccc2)c1OC)OCc1ccccc1
COCCN1C(=O)NC(c2cccc(F)c2)C(C(=O)OC)=C1C (stereo not given)
C#C[C@@H]1C=C[C@H](Oc2ccc(OC)cc2)[C@H](CO)O1
Cc1cc2c(c(=O)o1)[C@H]1O[C@](CCCCN3C(=O)c4ccccc4C3=O)(Cc3cc(C#N)ccc31)O2
COc1cccc([C@H]2Oc3ccc(OC)cc3C(=NO[C@@H](C)c3cn([C@H](CO)Cc4ccccc4)nn3)[C@H]2O)c1
COC(=O)CCC(=O)N1C2=NC3=C(C(=O)N(Cc4ccc5c(c4)OCO5)C3=O)C3N(C)c4ccccc4[C@]23C[C@H]1CO (stereo not given in full)
COC(=O)C1=C[C@@]2(c3ccc(F)cc3[C@@H](OC)[C@@H]2C)[C@@H]2C=C[C@H]1C2
COC1=CC2C(=O)C(C1=O)C1c3ccccc3CC21 (stereo not given)
CC(=O)OC[C@H]1O[C@H](CC=NOC[C@@H](O)COCc2ccco2)C=C[C@H]1OC(C)=O
COCOc1cc(OC)ccc1C(=O)C=Cc1ccc2c(c1)OCO2
COC(=O)NC(c1ccc2c(c1)OCO2)C(C(=O)OC)C(=O)OC (stereo not given)
COc1ccc(N2C=C3C(=O)C(C)(OC(=O)C4CCCC4)C(=O)C=C3C=C2c2ccsc2)cc1 (stereo not given)
CCN1C(=NCC(C)C)NC(c2cccc(F)c2)C(C(=O)OC)=C1C (stereo not given)
COc1cc(O)c(C(=O)C=Cc2ccccc2)c(O)c1
COC(=O)CC=C[C@H](C)[C@H](Cc1ccccc1Br)OC
O=C1CCCC2=C1[C@H]1O[C@](CCCCN3C(=O)c4ccccc4C3=O)(Cc3ccccc31)O2
CCC(=O)OC1(C)C(=O)C=C2C=C(c3ccsc3)OC=C2C1=O (stereo not given)
CCOC(=O)CCN1C(=O)[C@@H]2[C@H]3[C@H](O)[C@H](O)CC(=NNC(=O)OCc4ccc(OC)cc4)[C@H]3CC[C@H]2C1=O
CCCNC(=O)CC1OC(C2CCCCC2)Cc2ccccc21 (stereo not given)
O=C1Nc2ccccc2[C@@]12O[C@H](COc1ccccc1)CC1=C2CCC1
CC(C)C(=O)N[C@H]1CCCN1C(=O)C=Cc1ccccc1
COc1ccc(O[C@H]2C=C[C@@H](c3ccccc3)O[C@H]2CON=C(C)CCN2CCCc3nc(C)c(C)cc32)cc1
CC1(OC(=O)C2CCCC2)C(=O)C=C2C=C(c3ccsc3)N(C3CC3)C=C2C1=O (stereo not given)
CC1(C)CC(=O)C2=C(C1)O[C@@]1(CCCCN3C(=O)c4ccccc4C3=O)Cc3c(ccc4ccccc34)[C@H]2O1
COC(=O)C1=C(C)N(Cc2ccccc2)C(=O)NC1CCc1ccccc1 (stereo not given)
COC(=O)N1C(C2CC2)=Cc2ccccc2C1CC(C)=O (stereo not given)
C[C@]12C[C@@](C)(C=C1C=Cc1ccc(C(F)(F)F)cc1)C(=O)C[C@H]2c1ccc(C(F)(F)F)cc1
CCN1C(=O)[C@@H]2[C@H]3[C@H](O)[C@H](O)CC(=NO[C@@H]4O[C@H](COC(C)=O)[C@@H](OC(C)=O)[C@H](OC(C)=O)[C@@H]4OC(C)=O)[C@@H]3CC[C@H]2C1=O
C=CCC12C=C(OC)C(=O)C(C1=O)C1c3ccccc3CC12 (stereo not given)
CC(=O)OC[C@H]1O[C@H](CC=NO[C@@H](C)c2cc(-c3c(C)cc(C)cc3C)no2)C=C[C@@H]1OC(C)=O
